Screening data deposited in PubChem by several laboratories.
TNAP act DEA = activates human TNAP at intermediate phosphate acceptor concentration; P05186; purified TNAP, CDP-star luminescence, 100 mM DEA, 30 min; stronger effect = higher value; scale: 0 levamisole-inhibited, 1 vehicle-only enzyme; activation factor at 20 µM; 64,000 tested, under 10 active; AID 813;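 active = activation factor of at least 2 at 20 µM, relative to controls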
Target sequence (P05186 whole entry, looked up): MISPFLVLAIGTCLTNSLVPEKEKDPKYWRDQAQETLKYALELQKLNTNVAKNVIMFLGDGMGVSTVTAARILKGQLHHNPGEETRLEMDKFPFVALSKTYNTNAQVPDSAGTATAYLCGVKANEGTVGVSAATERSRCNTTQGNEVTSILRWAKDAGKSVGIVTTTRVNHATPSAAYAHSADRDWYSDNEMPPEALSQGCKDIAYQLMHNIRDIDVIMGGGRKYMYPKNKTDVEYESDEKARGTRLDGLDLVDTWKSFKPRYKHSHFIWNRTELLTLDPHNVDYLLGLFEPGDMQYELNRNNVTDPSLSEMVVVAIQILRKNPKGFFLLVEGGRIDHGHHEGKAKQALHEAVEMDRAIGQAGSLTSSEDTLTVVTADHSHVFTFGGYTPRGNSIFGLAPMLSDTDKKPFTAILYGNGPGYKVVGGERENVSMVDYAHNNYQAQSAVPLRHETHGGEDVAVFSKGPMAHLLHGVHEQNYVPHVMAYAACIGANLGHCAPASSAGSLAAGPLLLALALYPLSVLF
PTPN22 act = LYP (human) phosphatase activation; Q9Y2R2; recombinant LYP, DiFMUP fluorescence; 0 = plate median, 100 = signal doubled; activation, % at 2 µM; 96,000 compounds, 0.11% hits;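 active = activation at 2 µM above a set limit, the mean plus 5 SD, cut at about 37% in these data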
PLAP act = human PLAP activation | P05187 | purified PLAP enzyme, luminescent substrate read-out; stronger effect = higher value | activation fold at 20 µM | 96,000 compounds, 1.2% hits; in the data active = activation fold above about 2
PTPN22 inh 2 = inhibitors of human LYP (PTPN22) phosphatase; Q9Y2R2; recombinant LYP catalytic domain, DiFMUP fluorescence; inhibition, % at 2 µM; 96,000 compounds, 0.21% hits; AID 640;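 active = inhibition at 2 µM at or above a set limit, the screen mean plus 3 SD, cut at about 24% in these data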
MT1-MMP txn act = activates MT1-MMP transcription; activation factor at 10 µM; HT1080 MT1-MMP promoter luciferase reporter, luminescence, overnight; stronger effect = higher value; AID 750; 86,000 compounds, 0.16% hits;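 active = activation factor of at least 2 for MT1-MMP transcription at 10 µM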
PTPN22 act conf = confirmation of human LYP phosphatase activators | shares compounds with PTPN22 act | Recombinant LYP, DIFMUP fluorescence, activation; zero set by plate's median compound well | activation, % at 2 µM | 100 tested, under 10 active; call rule not given here
Large screens that a line does not name were inactive (follow-up assays come after a bar, where shown). In the library only some 1.6% were active in any assay of this set; here they are far more common.

O=C1NC(=O)C(=Cc2cn(CCOc3ccc4c(c3)OCO4)c3ccccc23)C(=O)N1	PTPN22 inh 2 25.9 (no result: TNAP act DEA)
CC(C)CCC1(CN2CCCC2=O)C(=O)NC(=O)NC1=O	PTPN22 act 38.7 (no result: TNAP act DEA) | PTPN22 act conf inactive
COC(=O)[C@H]1C[C@H]2CC[C@H](O)C[C@H]2N1CC1CC1	none (no result: TNAP act DEA, PTPN22 act, PLAP act, PTPN22 inh 2)
CCCC1COC(Cn2cncn2)(c2ccc(Cl)cc2Cl)O1 (stereo unspecified)	PTPN22 inh 2 62.1 (no result: TNAP act DEA)
CCN1CCN(C(=O)COc2ccc3c(c2)C(=O)CC2(CCN(C(C)=O)CC2)O3)CC1	PLAP act 2.7 (no result: TNAP act DEA, MT1-MMP txn act)
CN1/C(=C\C=C\C2=[N+](C)c3ccc4ccccc4c3C2(C)C)C(C)(C)c2ccccc21	PTPN22 inh 2 32.6 (no result: TNAP act DEA, MT1-MMP txn act)
Cc1nc2c(=O)n(C)c(=O)nc-2n(C)n1	PTPN22 inh 2 31.6 (no result: TNAP act DEA, PLAP act)
O=c1[nH]c(=O)n(CCC2=CCCCC2)c(O)c1C=NCCCn1ccnc1	PLAP act 2.1
CC(C)(C)N1Cc2ccccc2C1=N	none (no result: TNAP act DEA, MT1-MMP txn act)
CCCC/C=C/[C@@H](NP(=O)(c1ccccc1)c1ccccc1)c1ccccc1OC	none (no result: TNAP act DEA, PTPN22 act, PLAP act, PTPN22 inh 2)
CCCN1[C@@H]2C[C@@H](O)CC[C@@H]2C[C@H]1C(=O)OC	none (no result: TNAP act DEA, PTPN22 act, PLAP act, PTPN22 inh 2)
CCCC[C@@H]1C[C@H]1[C@@H](NP(=O)(c1ccccc1)c1ccccc1)c1ccc(Cl)cc1	none (no result: TNAP act DEA, PTPN22 act, PLAP act, PTPN22 inh 2)
NC1CCCCC1N=Cc1c(O)n(Cc2ccc(F)cc2)c(=O)[nH]c1=O (stereo unspecified)	PLAP act 2.8
CC1CCN(S(=O)(=O)c2ccc(NN=C(C#N)C#N)cc2)CC1	PTPN22 inh 2 26.3 (no result: TNAP act DEA, MT1-MMP txn act)
Cc1ccc(-n2c(O)c(C=NC3CCCCC3N)c(=O)[nH]c2=O)cc1C (stereo unspecified)	PLAP act 2.2
COc1ccccc1CCNC1CCC(C(C)(C)C)CC1 (stereo unspecified)	none (no result: TNAP act DEA, MT1-MMP txn act)
CCCCn1c(O)c(C=NC2CCCCC2N)c(=O)[nH]c1=O (stereo unspecified)	none
CC1N(P(=O)(c2ccccc2)c2ccccc2)CC(O)(c2ccccc2)CC12CC2 (stereo unspecified)	none (no result: TNAP act DEA, PTPN22 act, PLAP act, PTPN22 inh 2)
CC1(C)CC(=O)C(C=NCCN2CCN(C(=O)Cc3ccc(F)cc3)CC2)=C(O)C1	none (no result: PTPN22 act, PTPN22 inh 2)
Cc1sc2c(c1C)C(c1ccc(C(C)(C)C)cc1)=NCC(=O)N2CC(=O)Nc1nccs1	none (no result: TNAP act DEA, MT1-MMP txn act)
O=c1[nH]c(=S)n(CCC2=CCCCC2)c(O)c1C=NCCCn1ccnc1	none (no result: TNAP act DEA)
CCN1CCN(C(=O)COc2ccc(S(=O)(=O)NC(C)C)cc2)CC1	none (no result: TNAP act DEA, PLAP act)
c1ccc2[nH]c(CCNC3CCCCC3)nc2c1	PLAP act 2.7
CN1C(=O)/C(=C/c2ccc(N3CCCCCC3)o2)C(=O)NC1=S	MT1-MMP txn act 2.2 (no result: TNAP act DEA, PLAP act)
